Experimental data taken from PubChem BioAssay.
Activity calls are given as the source filed them.

Legend:
Albumin (Bos taurus) = Albumin (Bos taurus) (UniProt P02769); experiment: bovine serum albumin binders on microarray, profiling panel, artefact control for SMM control protein annotation, biochemical, small-molecule microarray, Alexa647 label, 635/667 nm fluorescence (AID 1118); conditions: BSA-A647 binding, fluorescence 635 nm, higher = more signal;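 further: score merges 667 nm emission intensity and signal-to-noise per printed compound spot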
Chain of Albumin (Bos taurus) (P02769 whole entry, looked up): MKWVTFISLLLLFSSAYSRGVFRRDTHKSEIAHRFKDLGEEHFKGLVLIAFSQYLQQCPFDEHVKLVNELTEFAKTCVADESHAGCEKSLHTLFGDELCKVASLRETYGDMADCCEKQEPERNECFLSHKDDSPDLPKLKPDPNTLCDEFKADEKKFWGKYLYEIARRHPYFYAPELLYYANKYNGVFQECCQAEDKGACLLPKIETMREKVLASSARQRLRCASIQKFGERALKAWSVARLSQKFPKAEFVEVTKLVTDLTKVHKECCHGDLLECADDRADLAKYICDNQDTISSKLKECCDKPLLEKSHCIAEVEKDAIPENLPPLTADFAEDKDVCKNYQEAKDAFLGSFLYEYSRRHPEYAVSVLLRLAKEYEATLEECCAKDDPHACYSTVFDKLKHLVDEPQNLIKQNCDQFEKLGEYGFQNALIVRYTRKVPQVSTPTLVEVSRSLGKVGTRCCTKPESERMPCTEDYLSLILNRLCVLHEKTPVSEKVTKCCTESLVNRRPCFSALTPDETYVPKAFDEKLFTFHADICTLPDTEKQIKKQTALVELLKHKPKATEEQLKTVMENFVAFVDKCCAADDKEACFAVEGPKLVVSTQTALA

[1] = small-molecule microarray binders of probe aXIP, primary screen, biochemical, NeuroSMM set, 635/667 nm fluorescence (AID 1119); conditions: higher = more signal, called active from +8 up or from −8 down;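 further: probe is the protein aXip251-270 applied at 1 µg/mL to compound-printed slides; binding of probe to printed compounds measured as 667 nm fluorescence plus signal to noise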
[2] = small-molecule binders of probe aNOTCH3, primary screen, biochemical, small-molecule microarray, 635/667 nm fluorescence (AID 1120); conditions: higher = more signal;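 further: probe is a biotin-tagged antibody raised against NOTCH3 rather than NOTCH3 protein; score merges spot fluorescence near 667 nm with spot signal to noise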
[3] = small-molecule binders of probe aNOTCH2, primary screen, biochemical, small-molecule microarray, 635/667 nm fluorescence (AID 1121); conditions: higher = more signal;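 further: score merges feature fluorescence read at 667 nm with its signal to noise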
[4] = target: Carbonic anhydrase 2 (Homo sapiens) (UniProt P00918); experiment: CAII small-molecule binders, profiling panel, biochemical, small-molecule microarray, Alexa647-labelled CAII (AID 1122); conditions: CAII-A647 binding fluorescence, higher = more signal
[5] = COS7 lysate on small-molecule microarray, probe aHis, 635 nm (AID 1123); conditions: COS7 cell lysate, fluorescence, higher = more signal;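 further: z-score combines 667nm fluorescence intensity with signal-to-noise per printed compound spot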
[6] = compound binding in COS7 lysate, probe aLAP1, primary screen, cell lysate, small-molecule microarray (AID 1124); conditions: probe aLAP1, fluorescence, higher = more signal;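 further: lysate comes from COS7 cells expressing LAP1 and is applied at 0.3 µg/mL; score merges spot fluorescence near 667 nm with signal-to-noise over triplicate slides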
Sam68 (KHDRBS1) = experiment: Sam68 small-molecule binders, primary screen, biochemical, small-molecule microarray, 635 nm fluorescence (AID 1125); conditions: small-molecule microarray binding, higher = more signal;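 further: score merges 667 nm channel intensity with signal to noise over triplicate slides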
[7] = system: Chordin-like protein 2 (CHRDL2); experiment: CHRDL2 small-molecule binders, primary screen, biochemical, small-molecule microarray, 635 nm fluorescence (AID 1126); conditions: small-molecule microarray binding, fluorescence 635 nm; higher = more signal;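 further: printed compound slides probed with Chrdl2 protein at 4 µg/mL for 1 h at 4 C; score merges 667 nm emission intensity with signal to noise over three replicate slides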
[8] = target: Concanavalin-A (Canavalia ensiformis) (UniProt P02866); experiment: ConA small-molecule binders, primary screen, artefact control for SMM control protein annotation, biochemical, small-molecule microarray, Alexa647 label, 635 nm (AID 1127); conditions: ConA-A647 binding fluorescence, higher = more signal;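 further: z combines 667 nm emission intensity with signal-to-noise across three replicate slides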
Chain of Concanavalin-A (Canavalia ensiformis) (P02866 whole entry, looked up): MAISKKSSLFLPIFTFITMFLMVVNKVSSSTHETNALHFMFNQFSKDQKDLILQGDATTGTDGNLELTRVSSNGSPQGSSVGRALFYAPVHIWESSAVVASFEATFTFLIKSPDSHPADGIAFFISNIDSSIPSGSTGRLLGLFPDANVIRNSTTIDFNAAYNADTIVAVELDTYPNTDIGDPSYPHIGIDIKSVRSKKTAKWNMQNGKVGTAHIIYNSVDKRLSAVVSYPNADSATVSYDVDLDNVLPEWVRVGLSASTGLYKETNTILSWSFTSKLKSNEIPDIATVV

[9] = anti-His antibody binders, primary screen, artefact control for SMM control protein annotation, biochemical, small-molecule microarray, 635 nm fluorescence (AID 1128); conditions: anti-His Alexa647 antibody binding, higher = more signal;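 further: score merges feature fluorescence with signal-to-noise for each printed compound spot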
[10] = system: Human papillomavirus type 1a E7 protein (residues 1-88); experiment: HPV1a E7 small-molecule binders, primary screen, biochemical, small-molecule microarray, residues 1-88, 635 nm (AID 1129); conditions: small-molecule microarray binding, fluorescence 635 nm; higher = more signal
[11] = target: Focal adhesion kinase 1 (Homo sapiens) (UniProt Q05397); experiment: small-molecule microarray binders of FAK, primary screen, biochemical, 635/667 nm fluorescence, BSA, DTT (AID 1130); conditions: PTK2 binding, 635 nm fluorescence, higher = more signal;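 further: composite of spot emission at 667 nm and signal to noise over triplicate slides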
Chain of Focal adhesion kinase 1 (Homo sapiens) (Q05397 whole entry, looked up): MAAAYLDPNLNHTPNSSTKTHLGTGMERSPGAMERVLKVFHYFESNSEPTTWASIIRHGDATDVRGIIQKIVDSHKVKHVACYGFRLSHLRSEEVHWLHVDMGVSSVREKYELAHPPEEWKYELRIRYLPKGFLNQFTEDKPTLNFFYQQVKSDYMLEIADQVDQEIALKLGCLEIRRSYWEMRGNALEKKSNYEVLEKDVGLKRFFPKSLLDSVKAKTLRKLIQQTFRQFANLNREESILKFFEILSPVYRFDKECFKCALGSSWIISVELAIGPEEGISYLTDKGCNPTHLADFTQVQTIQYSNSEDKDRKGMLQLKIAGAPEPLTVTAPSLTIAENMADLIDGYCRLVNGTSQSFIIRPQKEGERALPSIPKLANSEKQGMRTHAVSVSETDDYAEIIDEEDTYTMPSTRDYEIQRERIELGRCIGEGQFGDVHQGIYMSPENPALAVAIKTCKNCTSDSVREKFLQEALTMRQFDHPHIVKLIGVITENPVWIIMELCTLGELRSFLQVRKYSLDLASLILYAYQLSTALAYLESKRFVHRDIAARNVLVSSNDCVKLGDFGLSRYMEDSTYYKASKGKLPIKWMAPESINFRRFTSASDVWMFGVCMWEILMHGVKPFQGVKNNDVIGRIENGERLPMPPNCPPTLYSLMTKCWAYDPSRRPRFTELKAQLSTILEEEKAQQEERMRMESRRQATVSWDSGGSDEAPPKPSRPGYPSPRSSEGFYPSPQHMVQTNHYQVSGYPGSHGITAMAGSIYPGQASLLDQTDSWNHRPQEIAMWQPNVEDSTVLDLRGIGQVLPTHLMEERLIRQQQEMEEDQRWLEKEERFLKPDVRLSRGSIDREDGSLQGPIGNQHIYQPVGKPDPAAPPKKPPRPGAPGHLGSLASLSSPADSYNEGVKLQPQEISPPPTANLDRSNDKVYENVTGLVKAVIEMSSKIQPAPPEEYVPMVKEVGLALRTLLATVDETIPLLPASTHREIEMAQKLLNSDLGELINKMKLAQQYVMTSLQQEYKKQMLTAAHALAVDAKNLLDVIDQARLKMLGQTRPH

[12] = system: Fibrinogen (Alexa647-labelled); experiment: fibrinogen binders on compound microarrays, profiling panel, artefact control for SMM control-protein annotation, biochemical, small-molecule microarray, 635/667 nm fluorescence (AID 1131); conditions: fibrinogen-A647 binding fluorescence, higher = more signal;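 further: z-score merges 667 nm fluorescence with per-spot signal-to-noise over triplicate slides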
[13] = target: Follistatin (Homo sapiens) (UniProt P19883); experiment: follistatin binders on small-molecule microarrays, primary screen, biochemical, small-molecule microarray, 635/667 nm fluorescence (AID 1132); conditions: FST binding, 635 nm fluorescence, higher = more signal
Chain of Follistatin (Homo sapiens) (P19883 whole entry, looked up): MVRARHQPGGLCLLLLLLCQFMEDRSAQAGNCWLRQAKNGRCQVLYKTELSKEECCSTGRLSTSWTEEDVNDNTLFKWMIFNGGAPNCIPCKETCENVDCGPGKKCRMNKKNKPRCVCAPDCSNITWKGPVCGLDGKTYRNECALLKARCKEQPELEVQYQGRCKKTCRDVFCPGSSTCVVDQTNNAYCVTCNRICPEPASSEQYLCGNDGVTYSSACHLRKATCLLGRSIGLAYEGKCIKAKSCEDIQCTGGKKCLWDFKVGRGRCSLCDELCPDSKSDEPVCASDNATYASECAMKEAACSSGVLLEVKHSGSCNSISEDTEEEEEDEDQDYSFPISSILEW

[14] = target: Fibroblast growth factor 2 (Homo sapiens) (UniProt P09038); experiment: FGF2 binders on small-molecule microarrays, primary screen, biochemical, small-molecule microarray, 635/667 nm fluorescence (AID 1133); conditions: small-molecule microarray binding, FGF2, fluorescence 635/667; higher = more signal
Chain of Fibroblast growth factor 2 (Homo sapiens) (P09038 whole entry, looked up): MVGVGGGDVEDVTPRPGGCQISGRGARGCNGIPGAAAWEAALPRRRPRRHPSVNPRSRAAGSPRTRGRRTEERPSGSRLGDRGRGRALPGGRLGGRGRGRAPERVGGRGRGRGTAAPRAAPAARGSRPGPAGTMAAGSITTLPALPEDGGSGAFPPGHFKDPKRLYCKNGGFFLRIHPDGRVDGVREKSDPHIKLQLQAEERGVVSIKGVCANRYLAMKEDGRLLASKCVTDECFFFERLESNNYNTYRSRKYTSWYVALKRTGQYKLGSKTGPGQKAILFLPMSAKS

[15] = mitochondrial membrane potential change in A549 cells, profiling panel, cell-based, JC-1 fluorescence, basal, 24 h, 100 nL (AID 1138); conditions: higher = more signal;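 further: A549 lung adenocarcinoma cells under basal conditions with no added stimulus; test concentration not given here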
Lefty1 = Lefty1 binders on small-molecule microarrays, primary screen, biochemical, small-molecule microarray, 635/667 nm fluorescence (AID 1139); conditions: small-molecule microarray binding, fluorescence 635/667; higher = more signal
[16] = system: wheat germ agglutinin (Triticum aestivum), Alexa647-labelled; experiment: wheat germ agglutinin binders on compound microarrays, profiling panel, artefact control for SMM control-protein annotation, biochemical, small-molecule microarray, 635/667 nm fluorescence (AID 1140); conditions: WGA-A647 binding, 635 nm fluorescence, higher = more signal;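 further: score merges 667 nm feature emission with signal to noise over triplicate slides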
[17] = target: Luciferin 4-monooxygenase (Photinus pyralis) (UniProt P08659); experiment: firefly luciferase enzyme inhibitors, primary screen, biochemical, luminescence, purified enzyme, 2006 set (AID 1141); conditions: SteadyGlo luminescence, 30 min, higher = more signal, called active from +8 up or from −8 down;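 further: cell-free assay with purified firefly luciferase at 100 ng per well in PBS; test concentration not given here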
Chain of Luciferin 4-monooxygenase (Photinus pyralis) (P08659 whole entry, looked up): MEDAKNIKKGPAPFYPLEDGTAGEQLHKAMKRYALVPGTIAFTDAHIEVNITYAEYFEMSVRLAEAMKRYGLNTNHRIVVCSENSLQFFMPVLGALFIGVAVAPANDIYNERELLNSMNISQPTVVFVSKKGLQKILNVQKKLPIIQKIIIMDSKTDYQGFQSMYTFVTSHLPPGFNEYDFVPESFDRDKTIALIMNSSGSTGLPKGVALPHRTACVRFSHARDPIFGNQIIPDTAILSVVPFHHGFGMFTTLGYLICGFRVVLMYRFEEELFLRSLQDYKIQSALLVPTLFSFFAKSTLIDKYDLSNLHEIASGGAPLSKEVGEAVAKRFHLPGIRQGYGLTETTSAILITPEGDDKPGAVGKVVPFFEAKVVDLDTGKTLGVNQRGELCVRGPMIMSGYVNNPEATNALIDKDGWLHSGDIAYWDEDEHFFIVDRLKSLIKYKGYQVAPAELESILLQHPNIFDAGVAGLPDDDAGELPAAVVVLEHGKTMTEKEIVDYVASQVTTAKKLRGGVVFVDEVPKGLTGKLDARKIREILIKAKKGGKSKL

SMILES | composite z-score (Albumin (Bos taurus)) | composite Z-score [1] | composite z-score [2] | composite z-score [3] | composite z-score [4] | composite z-score [5] | composite z-score [6] | composite z-score (Sam68 (KHDRBS1)) | composite z-score [7] | composite z-score [8] | composite z-score [9] | composite z-score [10] | composite z-score [11] | composite z-score [12] | composite z-score [13] | composite z-score [14] | z-score [15] | composite z-score (Lefty1) | composite z-score [16] | z-score [17]
CCCCC#C[C@@H]1C=C[C@H](Oc2ccc(C(=O)OC)cc2)[C@@H](COC(=O)OCC)O1 | 0.109 | -0.0877 (inactive) | -0.106 | -0.0578 | 0.39 | 0.205 | 0.0053 | 0.769 | 0.978 | 0.64 | 0.516 | 0.459 | -0.0377 | 0.531 | 0.974 | 0.585 | -0.896 | 0.309 | 0.276 | -3.64 (inactive)
O=c1n(Cc2cc3c(cc2Cl)OCO3)c(=O)n2n1CC[C@@H]1C(=NOC[C@@H](O)COCc3ccco3)[C@H]3O[C@H]3[C@@H](O)[C@@H]12 | -0.0922 | -0.263 (inactive) | -0.0841 | -0.0974 | 0.351 | -0.0175 | 0.0735 | 0.175 | 0.57 | 0.392 | 0.0465 | 0.642 | -0.0676 | 0.354 | 0.568 | 0.546 | -0.15 | 0.414 | 0.004 | -0.357 (inactive)
O=C1C[C@@H](O)[C@@H](O)[C@@H]2[C@@H]3C(=O)N(c4cccc(Oc5ccccc5)c4)C(=O)[C@@H]3CC[C@H]12 | 0.332 | 0.454 (inactive) | -0.085 | -0.137 | -0.0963 | 0.104 | 0.183 | 0.21 | 0.455 | 0.505 | -0.0123 | 0.818 | -0.031 | 0.345 | 0.505 | 0.31 | 1.23 | 0.471 | 0.268 | -0.275 (inactive)
CCOC(=O)CCN1C(=O)[C@H]2[C@H]3[C@H](O)[C@H](O)CC(=NOCc4ccccc4)[C@H]3CC[C@H]2C1=O | -0.271 | 0.119 (inactive) | 0.191 | -0.0467 | -0.19 | 0.343 | -0.27 | 0.152 | 0.578 | -0.477 | 0.0669 | -0.469 | -0.017 | 0.658 | -0.851 | -0.772 | 0.229 | -0.579 | 0.343 | 0.563 (inactive)
COc1cc(O)c(C(=O)C=Cc2ccc3c(c2)OCO3)c(OC)c1 | 0.0618 | -0.024 (inactive) | -0.0647 | -0.134 | -0.337 | -0.932 | -0.185 | -1.93 | 0.102 | 1 | -0.132 | -1.44 | 0.0276 | 0.0337 | 0.4 | -0.19 | 0.209 | 0.707 | 0.393 | -5.1 (inactive)
COC(=O)CC=C[C@@H](C)[C@@H](C=NO[C@@H]1O[C@H](COC(C)=O)[C@@H](OC(C)=O)[C@H](OC(C)=O)[C@H]1OC(C)=O)NS(=O)(=O)c1ccc(C)cc1 | -0.228 | 0.504 (inactive) | -0.0111 | -0.0984 | -0.701 | -0.323 | -0.045 | 0.682 | -0.051 | -0.909 | -0.588 | -0.231 | 0.14 | -0.083 | 0.484 | 0.35 | -0.63 | 0.647 | -0.986 | 1.08 (inactive)
C[C@H]1CC[C@H]2C(=O)O[C@H](COc3ccc(C(C)(C)C)cc3)CN2[C@@H]1c1ccc(Br)cc1 | 0.513 | 1.48 (inactive) | -0.0435 | -0.123 | -0.232 | 0.263 | 0.253 | 0.421 | -0.0816 | 1.09 | 2.63 | 0.243 | 0.189 | 0.503 | 0.0469 | -0.101 | 0.972 | 0.395 | 0.034 | -1.73 (inactive)
COCCNC(=O)OCC1CCCC2(CC(OC(=O)NCc3ccc4c(c3)OCO4)CC(CCC(=O)N[C@@H](C)C(=O)OC)O2)O1 (stereo not given in full) | 0.0746 | 0.161 (inactive) | -0.0164 | -0.0666 | 0.234 | 0.678 | -0.0692 | 1.3 | 0.454 | 1.02 | 0.721 | 0.885 | 0.136 | 0.592 | 0.752 | 1.13 | -0.397 | 1.3 | 0.139 | 0.89 (inactive)
COc1ccc(O[C@H]2C=C[C@@H](c3ccccc3)O[C@@H]2CON=CC[C@@H]2C=C[C@H](OC(C)=O)[C@@H](COC(C)=O)O2)cc1 | 0.779 | 0.112 (inactive) | 0.0893 | -0.145 | -0.198 | -0.478 | 0.221 | -0.176 | 0.366 | 0.543 | 2.11 | -0.311 | 0.178 | 0.516 | 0.229 | 0.107 | 0.124 | 0.257 | 0.807 | -0.354 (inactive)
CCC(=O)[C@@]1(O)C(=O)N2C(=C3C(=O)OCC[C@@H]31)N(Cc1ccccc1)C(C)=C(C(=O)OC)[C@H]2c1ccccc1 | -0.111 | 0.256 (inactive) | 0.0597 | -0.158 | -0.109 | 0.0028 | 0.137 | 0.431 | 0.627 | 0.602 | 0.188 | 0.405 | 1.08 | 0.375 | 0.538 | 0.465 | 0.523 | 0.436 | 0.0183 | -0.901 (inactive)
COC(=O)C1=C(C)N(Cc2ccccc2)[C@]23O[C@](C(=O)OC)(C(=O)N2[C@@H]1c1ccccc1)C(C(=O)OC)=C3C(=O)OC | 0.387 | -0.177 (inactive) | 0.201 | -0.0439 | 0.489 | 0.421 | -0.624 | 0.988 | 0.503 | 1.18 | 0.686 | 0.653 | 0.0309 | 0.784 | 0.732 | 0.808 | -0.489 | 1.09 | -0.0964 | -0.371 (inactive)
